Assay outcomes: PubChem, several laboratories
DYRK1A inh: Dyrk1A (rat) kinase inhibition. ADP-Glo luminescence, NFATc1 peptide. actives 0.43% (n = 310,000). inhibition, % at 12.5 µM. Q63470; in the data active means inhibition above about 50%;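 further: plate controls were vehicle with enzyme for no effect and no enzyme for full effect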
Beta2AR agonist: human beta-2 adrenergic receptor agonism by FAP | actives 0.43% (n = 340,000) | Am2.2-beta2AR cells, FAP receptor internalization, flow cytometry | response, % (test concentration not listed) | P07550;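 active means response above a set limit, near 3 SD of response in nonfluorescent compounds, cut at about 42% in these data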
dFosB activator: activators of mouse delta FosB homodimer; P13346; purified delta FosB, TAMRA-CDK5 oligo fluorescence polarization; percent of positive-control signal above neutral wells; activation, % at 25 µM; actives 0.99% (n = 340,000);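 active means mean activation above about 17%, with every replicate also reaching it, limit read from the data, passing the limit was not always enough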
Target sequence (P13346 whole entry, looked up): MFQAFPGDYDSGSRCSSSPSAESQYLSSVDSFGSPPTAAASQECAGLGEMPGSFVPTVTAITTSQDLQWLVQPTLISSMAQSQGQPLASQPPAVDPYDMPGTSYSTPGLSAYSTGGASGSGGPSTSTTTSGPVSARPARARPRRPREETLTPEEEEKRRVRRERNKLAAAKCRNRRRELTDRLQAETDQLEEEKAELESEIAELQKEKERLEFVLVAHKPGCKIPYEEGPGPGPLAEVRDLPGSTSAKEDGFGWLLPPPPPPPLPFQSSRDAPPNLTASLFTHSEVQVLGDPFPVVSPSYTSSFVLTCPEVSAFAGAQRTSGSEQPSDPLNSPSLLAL
Bfl-1 A1 inh: inhibitors of the anti-apoptotic protein A1, read as caspase activation; MEF A1-2A-BIM cells, Caspase-Glo 3/7 luminescence, 3 h; percent of clofoctol response, vehicle zero; caspase activation, % (no concentration beside the values); AID 2462; actives 0.066% (n = 330,000);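 active means over half of replicate activation scores above 10%, or exactly half above 10 with the replicate mean above 10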
Beta2AR ag CP1: activates human beta-2 adrenergic receptor; shares compounds with Beta2AR agonist; AID 540358; Am2.2-beta2AR cells, FAP surface receptor, flow cytometry; hits give low values; percent response (surface receptor), % at 10 µM; actives 25% (n = 1,100);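 active means surface receptor percent response at or below 58%, roughly 3 SD from nonfluorescent compounds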
B2AR FAP counter: flagged in Am2.2 fluorescence counterscreen for beta-2AR agonists | shares compounds with Beta2AR agonist | Am2.2 cells, FAP fluorogen flow cytometry; hits give low values | calls only at 10 µM | 1,100 tested, under 10 active | AID 588765;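 active means percent response below a set limit in fluorescence channel 1 and below 50% in channel 8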
Starred values were filed as active, the others as inactive; i = inactive; . = no result shown. An excerpt weighted towards active compounds, which were near 1.6% of everything screened.

SMILES	DYRK1A inh	Beta2AR agonist	dFosB activator	Bfl-1 A1 inh	Beta2AR ag CP1	B2AR FAP counter
COc1cccc(CNc2nc(-c3cccnc3)nc3ccccc23)c1	26	-1	-27	0	156	i
O=C(NCCS(=O)(=O)N1CCN(Cc2ccccc2)CC1)c1ccccc1	4	7	2	0	.	.
CC(NC(=O)C1CCN(C(=O)[C@@H]2Cc3ccccc3CN2)CC1)c1ccccc1 (stereo partly drawn)	-4	3	0	0	.	.
O=S(=O)(Cc1ccccc1)Nc1ccccc1	-1	-6	-3	1	.	.
Cc1nnc(NC(=O)c2cccc(S(=O)(=O)N3CCc4ccccc43)c2)s1	-12	3	-2	1	.	.
CCC(=O)N1CCN(c2nc3ccc(Br)cc3s2)CC1	.	-2	-2	1	.	.
C#CCOCCOCCOCCNc1nc(N2CCN(C(=O)CCCCCCCCCCNC(=O)[C@H](CCCN=C(N)N)n3cc(C[C@@H](C)CC)nn3)CC2)nc(N2CCN(C(=O)CCCCCCCCCCNC(=O)[C@@H]([C@H](C)CC)n3cc(CCCCCN)nn3)CC2)n1	.	.	.	0	.	.
Cc1ccc(NC(=O)C(c2ccc(Cl)cc2)N2CCCCC2)cc1 (stereo not drawn)	-2	47*	-6	.	36*	i
CC(C)CNc1ncnc2c1sc1nc(N3CCOCC3)c3c(c12)CC(C)(C)OC3	14	-7	-4	0	142	i
CN1/C(=C\C(=O)COC(=O)CNC(=O)c2ccccc2F)C(C)(C)c2ccccc21	-1	11	9	0	.	.
O=C(CN1C(=O)C2CCCCC2C1=O)OCC(=O)c1ccc(F)cc1 (stereo not drawn)	.	4	4	0	.	.
O=C(NC(=S)Nc1ccccc1O)c1ccccc1Cl	25	-9	5	-1	.	.
Cn1c(CC(=O)Nc2ccccc2F)nnc1SCC(=O)NC1=NCCS1	17	4	-8	1	.	.
Cc1ccc(NC(=O)C(c2ccc(Cl)cc2)N2CCOCC2)cc1 (stereo not drawn)	1	48*	-13	0	46*	i
CC1CC2(C)Oc3ccccc3CC2C(C)C1CNCCCN(C)C (stereo not drawn)	-2	42*	3	1	78	i
O=[N+]([O-])c1cc(S(=O)(=O)N2CCCCCC2)ccc1Cl	-7	48*	-4	.	90	i
Cc1ccc(S(=O)(=O)N2CCCCC2CCNC(=O)C(=O)Nc2ccccc2F)cc1 (stereo not drawn)	-6	-4	-4	0	.	.
Cn1c(N)c(C(=O)COC(=O)CNC(=O)c2ccccc2Cl)c(=O)n(C)c1=O	-1	-7	-5	0	.	.
COc1ccc(N2C(=O)CS/C2=N\C(=S)Nc2ccccc2)cc1	.	0	1	0	92	i
CC(NC(=O)c1cc(COc2ccc3ncccc3c2)on1)c1ccc(F)cc1 (stereo not drawn)	.	45*	-17	0	57*	i
O=C(O)CNS(=O)(=O)Cc1ccccc1	5	9	-7	-1	.	.
CCn1cc(CN2CCC(n3nccc3NC(=O)c3ccccc3C)CC2)c(C)n1	2	0	1	0	.	.
CC1(C)C2CCC1(CS(=O)(=O)N1CCN(c3ccccc3F)CC1)C(=O)C2 (stereo not drawn)	-6	72*	-10	0	112	i
CCN(CC)CC(=O)N1c2ccccc2CCc2ccc(NC(=O)c3cc(OC)c(OC)c(OC)c3)cc21	-3	20	-15	-1	.	.
CC(/C=C\c1ccccc1)=C/C(=O)O	-1	4	0	-4	.	.
SMILES	DYRK1A inh	Beta2AR agonist	dFosB activator	Bfl-1 A1 inh	Beta2AR ag CP1	B2AR FAP counter
COC(=O)c1ccc(C(=O)OC)c(-n2c(=O)c3ccccc3c3ccccc3c2=O)c1	0	54*	-15	0	105	i
O=c1[nH]c2ccccc2cc1CN(Cc1ccco1)S(=O)(=O)c1ccc(F)cc1	-6	-13	-15	-1	142	i
O=C(NC(=S)N1CCCC(C(F)(F)F)C1)c1ccc(F)cc1 (stereo not drawn)	6	-3	-6	1	.	.
Cc1nc2ccsc2c(=O)n1-c1cccc(Cl)c1	-2	2	4	0	.	.
O=C1c2cccc(O)c2C(=O)c2c(O)cccc21	.	.	.	-1	.	.
CNCC(O)c1ccc(OC(=O)C(C)(C)C)c(OC(=O)C(C)(C)C)c1 (stereo not drawn)	-2	16	-1	-1	46*	i
CN(Cc1ccccc1)S(=O)(=O)c1ccc(NS(=O)(=O)Cc2ccccc2)cc1	4	48*	-1	1	34*	i
O=C(NC(=O)c1ccccc1)Nc1ccc(Cl)cn1	-2	-11	-1	-11	.	.
O=C(CSc1nnc(CNC(=O)c2ccccc2F)o1)NC1CCCC1	-4	0	-6	1	.	.
c1nc2sc3c(c2c2nnnn12)CCC3	10	-3	-7	1	.	.
O=C(O)C1Oc2ccccc2C1c1ccccc1 (stereo not drawn)	1	2	7	.	.	.
O=C(c1cccc(Cl)c1)N1CCC(C(=O)N2CCN(Cc3ccccc3)CC2)CC1	-6	79*	1	0	25*	i
CCOC(=O)c1sc(NC(=O)CSc2nc(C)cc(C)c2C#N)c(C#N)c1C	0	-4	-8	0	.	.
CC(Sc1nc(-c2ccccc2)cc(C(F)(F)F)n1)C(=O)N1CCC(C(N)=O)CC1 (stereo not drawn)	4	-2	-8	1	134	i
CCc1nnc(NC(=O)c2csc3c2CCC(C)C3)s1 (stereo not drawn)	.	.	.	1	.	.
COc1ccc(CCC(=O)OCC(=O)Nc2sccc2C#N)cc1	-2	8	-14	0	.	.
CC(Sc1nc(-c2ccccc2)cc(C(F)(F)F)n1)C(=O)N1CCCC1 (stereo not drawn)	1	54*	-6	-1	55*	i
Nc1ccc2c(c1)C(=O)c1ccccc1-2	7	-5	6	0	.	.
Cn1nnnc1SCC(=O)N1CCN(S(=O)(=O)c2ccc(Cl)cc2)CC1	-3	-3	-8	1	.	.
COc1cccc(NS(=O)(=O)c2ccc3c(c2)CCCN3C(C)=O)c1	-1	47*	-2	0	116	i
O=C(CCN1C(=O)c2ccccc2S1(=O)=O)Nc1ccccc1	0	4	-2	0	.	.
Cc1ccc(CNC(=O)CCCCn2c(=O)[nH]c3ccsc3c2=O)cc1	5	12	-4	0	121	i
O=C1CC2CC1C(C(=O)O)C2C(=O)O (stereo not drawn)	-6	-5	-6	.	.	.
Nc1nonc1C(=O)NCCNS(=O)(=O)c1ccc(F)cc1	-8	65*	1	1	69	i
Cc1ccc(C(CNS(=O)(=O)c2ccc([N+](=O)[O-])cc2)N2CCN(C)CC2)cc1 (stereo not drawn)	6	-5	-4	0	.	.
O=C1CCC(=O)N1c1nc2nc(-c3ccccc3)cc(=O)n2[nH]1	13	43*	4	0	120	i
COCCNC(=O)/C(C#N)=C/c1cc(Br)c(O)c(OC)c1	13	3	-5	-1	.	.
